Tgondii IFNg: T. gondii growth inhibition under IFN-gamma. AID 1259416. activity change, negative = inhibition, % (no concentration beside the values). Toxoplasma gondii growth in IFN-gamma-treated host cells; stronger effect = lower value. actives 3.8% (n = 69,000); in the data active = activity change below about -70%, passing the limit was not always enough;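 also: host cells are HeLa cells infected with Toxoplasma gondii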
Hits are given with their value; 0 = inactive; ! = a repeat was not active. The sample as a whole holds a higher share of hits than the screen did.

SMILES | Tgondii IFNg
CC(=O)Nc1ccc2c(c1)CCC(=O)N2CC(C)C | 0
O=C(Nc1ccc2c(c1)ncn2-c1ccccc1)c1cccs1 | -95
COC(=O)[C@@H]1C[C@H](NC(=O)CCN2CCCCO2)CN1C | 0
CO[C@H]1CC[C@@H]2CCOc3c(C#N)cccc3C(=O)N(C)C[C@@H](OC)[C@@H](C)C(=O)N(C)C[C@H]1O2 | 0
CN(C)Cc1nn(C)c2c1CCN(c1nccs1)C2 | 0
CCCN1C(=O)CCc2cc(NC(=O)c3ccc(C)cc3)ccc21 | 0
CN(C)c1ncc2c(n1)[C@H]1CN(Cc3ccccc3F)C[C@@H]1S(=O)(=O)C2 | -102.7
CSc1cccc(NC(=O)c2cncc(NS(=O)(=O)c3ccc(Br)cc3)c2)c1 | 0
Cn1nc(C2CCN(C(=O)CCc3cccnc3)CC2)n(-c2ccccc2)c1=O | 0
Clc1cc(Cl)cc(N=c2ssnc2-c2ccccc2Cl)c1 | -90
COc1cc(N)c(Cl)cc1C(=O)NC1CCN(CCCOc2ccc(F)cc2)CC1OC (stereo not given) | 0
CCOc1cccc(C2c3[nH]c4ccccc4c3CCN2C(=O)CCC2CCCC2)c1 (stereo not given) | 0
COc1ccccc1N1CC(NC(=O)C2=NN(C)C(=O)CC2)CC1=O (stereo not given) | 0
CC(c1ccccc1)n1c(SCC(=O)O)nnc1-c1cccnc1 (stereo not given) | 0
CCCc1nn(C)c2c(=O)[nH]c(-c3cc(S(=O)(=O)N4CCN(C)CC4)ccc3OCC)nc12 | 0
O=C(O)CCCCC(CCSCc1ccccc1)SCc1ccccc1 (stereo not given) | 0
Cc1nnc(-c2ccccc2-c2cccc3ccnn23)s1 | 0
C=C1/C(=C\C=C2\CCC[C@]3(C)[C@@H]([C@H](C)CCCC(C)C)CC[C@@H]23)C[C@@H](O)C[C@@H]1O | 0
CN(C(=O)c1cc2cccnc2n(Cc2ccccc2)c1=O)c1ccccc1 | 0
O=C(Cc1ccc(O)cc1)NCCNC(=S)Nc1ccc(Cl)cc1 | -96
Cc1ccc(C2c3[nH]c4ccccc4c3CCN2C(=O)c2cc3ccccc3[nH]2)cc1 (stereo not given) | -78.7
C#CCOC(=O)Nc1cnc(OCC)c(C(F)(F)F)c1 | -75
NC(=O)C1CCN(C(=O)Nc2cc3ccccc3s2)CC1 | 0
CC(C)(C)c1ccc(C(=O)N2CCN(c3nc(-c4ccc(F)cc4)cs3)CC2)cc1 | 0
Cc1cnn(Cc2nc(-c3ccc(NC(=O)c4cccc(C#N)c4)cc3)oc2C)c1 | 0
SMILES | Tgondii IFNg
O=C(NCC(c1ccncc1)N1CCOCC1)c1cccc(-n2cccn2)c1 (stereo not given) | 0
CCN(CC)C(=O)Oc1ccnc2cc(Cl)ccc12 | 0
COc1cc(OC)c(OC)cc1/C=C/C1=CCN(C)CC1 | 0
N#Cc1sc2sc(C#N)c(-c3ccc(Cl)cc3)c2c1N | 0
O=c1c2[nH]c3ccccc3c2nc(SCc2cccnc2)n1-c1ccc(OC(F)(F)F)cc1 | 0
Cc1ccc(-c2nc(C(=O)N3CCCC(C)C3)c3n2CCCCC3)cc1 (stereo not given) | -95.9
CCC(=O)N1C[C@H](O)COC[C@@H]2O[C@H](CC(=O)NCc3ccc(Oc4ccccc4)cc3)CC[C@H]21 | 0
CNc1cc(OC)c(C(=O)N[C@@H]2CCN(Cc3ccccc3)[C@H]2C)cc1Cl | 0
c1ccc(Nc2cccc3c(Nc4ccccc4)cccc23)cc1 | 0
Cc1ccc(S(=O)(=O)N2C[C@@H]3C[C@@H](c4nnc(C)o4)O[C@@H]3C2)cc1 | 0
COc1cc(C(=O)N2CCc3c([nH]c4ccccc34)C2c2ccc(C)cc2)cc(OC)c1OC (stereo not given) | 0
COC(=O)c1c(NCc2ccc(C)o2)c2cccc(Cl)c2[nH]c1=O | 0
O=c1oc2ccccc2cc1-c1csc(-c2ccc(Br)cc2)n1 | 0
COc1cc(C(=O)Nc2ccc(NC(=O)C(C)(C)C)c(OC)c2)ccn1 | 0
O=C(O)c1ccc(-c2ncnc3[nH]ccc23)s1 | 0
CC(C)C#Cc1ccc([C@H]2[C@@H](CO)N3C(=O)CN(S(=O)(=O)c4ccccc4)C[C@@H]23)cc1 | 0
Cc1nnc(N2C[C@H]3CN(C(=O)c4ccc(C)c(C)c4)CCC[C@@]3(C(=O)N(C)C)C2)o1 | 0
Cc1cccc(-c2nnc(-c3nc(NCCCN4CCCC4=O)c4ccccc4n3)o2)c1 | 0
Cc1nc(CN2CC[C@H]3[C@@H]2CCN3CC(C)C)cs1 | 0
COc1ccc2c(c1)OC(C)CN(CC(=O)NC(c1ccncc1)c1ccc(F)cc1)C2 (stereo not given) | 0
Cc1onc(-c2c(F)cccc2Cl)c1C(=O)n1ccc(-c2cccs2)n1 | 0
O=C(Nc1cccc(F)c1)C1CCC2(CN(CCO)C2)O1 (stereo not given) | 0
Cc1ccc(S(=O)(=O)N2CCCC3(CCCCC3)C2)cc1 | -98.3
Cc1nc(-c2ccc(Cl)cc2)sc1CCNC(=O)Cc1ccc(F)cc1 | 0
Cc1cc(CN(C)CC(=O)NCCc2cccc(Cl)c2)n[nH]1 | 0
SMILES | Tgondii IFNg
Cc1nc(-c2ccccc2F)sc1C(=O)NCc1nc(Cc2ccccc2)no1 | 0
CCCCNc1nc(-c2nnc(-c3ccc(C)cc3)o2)nc2ccccc12 | 0
CN1CCOCC2(CCCN(C(=O)Cc3cccs3)C2)C1 (stereo not given) | 0
COC(=O)c1c(NCc2ccc(C(F)(F)F)cc2)c2cc(F)ccc2[nH]c1=O | 0
COCCN1C(=O)CCc2cc(NS(=O)(=O)c3ccc4c(c3)OCCO4)ccc21 | 0
NC(=NCCCCCCN=C(N)/N=C(\N)Nc1ccc(Cl)cc1)/N=C(\N)Nc1ccc(Cl)cc1 | -82
CCN(CC)c1ncc2c(NCc3ccccc3)nc(SCc3ccccc3)nc2n1 | -109.9
Cc1cccc(C(=O)N2CCc3c([nH]c4ccccc34)C2c2ccc(F)cc2)c1 (stereo not given) | 0
COc1ccc(-c2nc(Nc3cc(OC)ccc3OC)c3ccccc3n2)cc1 | 0
Cc1ccc(C(C)Cc2c(-c3ccccc3)ncn2CCCO)o1 (stereo not given) | 0
Cc1ccc2nc(-c3ccccn3)cc(C(=O)Nc3n[nH]c4nc(C)ccc34)c2c1 | -98.6
CCc1ccccc1S(=O)(=O)N1CCc2nc(-c3cccc(OC)c3)sc2C1 | -91
Cc1c(S(=O)(=O)c2ccc(Cl)cc2)csc1C(=O)Nc1ccc(F)cc1F | 0
Cc1cccc(CN2CC[C@@H]3OCC[C@@]3(COc3ncccc3F)C2)n1 | 0
O=C(Nc1ccc(Cl)c(Cl)c1Cl)NC1CCSC1 (stereo not given) | -75
COc1ccc2cc(Br)ccc2c1CC#N | -107
CCCc1nnc(NC(=O)C2CC(=O)N(CCc3c[nH]c4ccc(Cl)cc34)C2)s1 (stereo not given) | -91
Cc1ccc(NC(=O)c2cncc(NS(=O)(=O)c3ccc(Br)cc3)c2)cc1C | 0
COc1ccc(CNC(=O)Cn2ncc3c(N4CCN(c5ccccc5)CC4)ncnc32)cc1 | -102
COc1cc(CN2CC3(CN(C(=O)CN4CCOCC4)C3)c3c(n(C)c4cc(OC)ccc34)[C@@H]2CO)cc(OC)c1 | 0
COc1ccc(-c2nc(N3CCc4ccccc43)c3ccccc3n2)cc1 | 0
O=C1CCc2cc(S(=O)(=O)Nc3ccc(Oc4ccccc4)cc3)cc3c2N1CCC3 | 0
C[C@@H]1CN([C@@H](C)CO)C(=O)c2cc(/C=C/c3ccccc3)cnc2O[C@@H]1CN(C)S(=O)(=O)c1ccccc1F | 0
O=C(NCCc1c[nH]c2ccc(Cl)cc12)c1cc(-c2ccccn2)nc2ccccc12 | 0
O=C(CCCOc1ccc(Cl)cc1Cl)NCc1ccccn1 | 0
O=C1CO[C@H]2CN(C(=O)c3cnc4ccccc4c3)C[C@@H]2N1 | 0
O=C1Cc2cc(-c3ccc4c(c3)OCO4)ccc2N1 | -75
O=C(Cc1ccc(Cl)cc1)NCCc1csc(-c2cccc(F)c2)n1 | 0
C=CCN(Cc1cccnc1)Cc1ccc(O)c(C)c1 | 0

Screens as filed in PubChem BioAssay.
